The list is not random: actives were taken first. Their share in the collection is about 4.6%.
tim23-1 inh: growth inhibitors of tim23-1 mutant yeast; S. cerevisiae tim23-1 growth, BacTiter-Glo luminescence, 24 h; 330,000 compounds, 1.3% hits; AID 463212; inhibition, % at 20 µM;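 active means growth inhibition of the mutant yeast at or above 50%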;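 further: temperature-sensitive mutant grown at 25 °C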
SKKanGAS inh: SKKanGAS growth inhibition. AID 1662. S. pyogenes SKKanGAS, kanamycin growth, BacTiter-Glo, 6 h. inhibition, % at 7.5 µM. 300,000 compounds, 1.3% hits;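 active means mean replicate score, as percent of positive control median, at least 50; inconclusive means mean below 50 but one replicate at or above 50; inactive means mean and every replicate below 50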;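 further: strain carries kanamycin resistance gene driven by streptokinase promoter and grows in 40 µg/ml kanamycin; loss of luminescence reflects streptokinase promoter inhibition or plain growth inhibition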
PfHsp90 yeast 2: reduces growth (ATP signal) of yeast expressing P. falciparum Hsp90 | S. cerevisiae expressing PfHsp90, BacTiter-Glo ATP, 48 h; yeast lacking PDR1 and PDR3 efflux regulators | inhibition, % at 9.4 µM | 310,000 compounds, 0.32% hits | AID 504621;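 active means every replicate shows inhibition above about 80%, whatever the replicate mean, limit read from the data; inconclusive means mean inhibition reaches the set limit but some replicate falls short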
TIM10 inh: growth inhibitors of TIM10 yeast strain; 330,000 compounds, 1.4% hits; AID 463195; inhibition, % at 10 µM; S. cerevisiae TIM10 strain growth, BacTiter-Glo luminescence, 24 h;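 active means inhibition of 40% or more at the single tested concentration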;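 further: wild-type TIM10 isogenic control strain grown at permissive 25 °C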
V-ATPase pH: yeast V-ATPase proton transport regulation by pHLuorin. S. cerevisiae, pHLuorin cytosolic pH fluorescence. response, % at 10 µM. 350,000 compounds, 0.37% hits; in the data active means response mostly above about 7.3%, no sharp cut-off; inactive means mostly below about 5.4%; further: actives read high
tim10-1 inh: tim10-1 yeast growth inhibition | S. cerevisiae tim10-1 ts strain growth, BacTiter-Glo, 24 h | inhibition, % at 20 µM | AID 463190 | 330,000 compounds, 2.2% hits;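 active means inhibition of at least 40%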;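 further: mutant grown at 25 °C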
tim23-1 confirm: tim23-1 yeast growth inhibition, confirmed; shares compounds with tim23-1 inh; S. cerevisiae tim23-1 growth, BacTiter-Glo luminescence, 24 h; inhibition, % at 20 µM; 4,400 compounds, 83% hits; AID 463218;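 active means inhibition above about 39% in either of two replicate wells at 20 µM, limit read from the data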;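 further: temperature-sensitive tim23-1 mutant grown at 25 °C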
A number is an active result; 0 = inactive; ? = inconclusive; - = no result shown.

SMILES	tim23-1 inh	SKKanGAS inh	PfHsp90 yeast 2	TIM10 inh	V-ATPase pH	tim10-1 inh	tim23-1 confirm
CCN(CC)C(=O)CSc1nnc(-c2ccccn2)n1Cc1ccccc1	0	0	0	0	0	0	-
Cc1c(C(=O)OCC(=O)N2CCC(C)CC2)oc2ccccc12	54	0	-	0	0	0	58
O=C(NCc1ccccn1)Nc1cccc(Cl)c1	0	0	0	0	0	0	-
CC(C)NC1=C(Cl)C(=O)c2ccccc2C1=O	55	0	0	0	0	0	45
Cc1cccc(/C(N)=N/OC(=O)COc2ccccc2Cl)c1	-	-	0	-	0	-	-
OC1CCCN(c2c3c(nc4cc(-c5cccc(Cl)c5)nn24)CCC3)C1 (stereo not drawn)	0	0	0	0	0	0	-
COc1cc(C(=O)NCCOc2ccc(Cl)cc2)ccc1OCc1c(C)noc1C	0	-	0	0	0	0	-
Cc1cc(OCC(=O)O/N=C(\N)c2ccccc2)ccc1Br	0	0	0	0	0	0	-
Cc1cc(C)c2c(ccc3ccccc32)n1	-	-	0	-	0	-	-
COc1ccc(-c2nc3ccccc3[nH]2)cc1	63	0	0	0	0	0	57
CN(C)CCSc1nnc(-c2ccccc2)o1	0	0	-	0	0	0	-
O=C(CCNC(=O)c1ccc(Br)cc1)NNC(=O)COc1ccccc1F	0	-	0	0	0	0	-
O=C(CN(Cc1ccccc1)C(=O)CCl)c1cccc(Br)c1	57	-	0	0	0	0	45
Clc1cncc(Cl)c1N/N=C/c1ccncc1	54.2	0	0	0	0	0	0
C=CCn1c(-c2cccc3ccccc23)n[nH]c1=S	0	0	0	0	0	0	-
COc1ccc(CCNC(=O)CN2C(=O)C(=O)N(C3CCCC3)C2=O)cc1OC	0	-	0	0	0	0	-
COc1ccc(N2CCN(CCC(=O)c3ccc4ccccc4c3)CC2)cc1	69	0	0	0	0	0	57
OCC1(CO)CCCC(CO)(CO)C1O	-	-	0	-	0	-	-
O=C(N/N=C/C(Cl)=C/c1ccccc1)c1ccccc1F	50.9	0	0	0	0	0	0
Cc1noc(C)c1C(=O)NCc1ccccc1F	0	0	0	0	0	0	-
CCCCN1C[C@H](c2ccccc2)[C@@H](CC(=O)NC)C1=O	-	-	-	-	0	-	-
O=C(COC(=O)c1n[nH]c2ccccc12)c1cccc(Br)c1	50	0	0	0	0	0	40
COc1ccc(-c2cc(-c3ccc(F)cc3)nc(N3CCN(C)CC3)n2)cc1	55.1	0	0	0	0	0	57.5
Cc1ccc(C(=O)COC(=O)CCC(=O)NC2CCCCC2)cc1C	0	0	0	0	0	0	-
CCOc1ccc2nc(NC(=O)c3ccco3)sc2c1	55.2	0	0	0	0	0	57.1
SMILES	tim23-1 inh	SKKanGAS inh	PfHsp90 yeast 2	TIM10 inh	V-ATPase pH	tim10-1 inh	tim23-1 confirm
COc1ccc(-c2ccnc3c(Br)c(C)nn23)cc1	50	-	0	0	0	0	53
CC(C)(C)[C@H]1C=C(C(=O)N2CCOCC2)O[C@@H](OCc2ccc(CO)cc2)C1	93.4	0	0	0	0	0	0
Cc1ccc(S(=O)(=O)c2cc3c(=O)n4cccc(C)c4nc3n(Cc3ccncc3)c2=N)cc1	0	0	0	0	0	0	-
COCCNC(=O)/C(C#N)=C/c1ccc(OCc2ccccc2)cc1	55	0	0	0	0	0	53
O=C(CN1CCCCC1)Nc1nnc(-c2ccc([N+](=O)[O-])cc2)s1	90.5	0	0	0	0	0	0
Cc1cccc(NC(=O)c2cc3ccccc3o2)c1	54	0	0	0	0	0	41
Cc1ccc(O)c(C(=O)c2cnn(C(=O)Cc3csc(C)n3)c2)c1	59	-	0	0	0	0	57
Cc1ccc(S(=O)(=O)c2nnn(-c3cccc(F)c3)c2N)cc1	0	0	0	0	0	0	-
Cc1ccc(N=N/C(=C\O)C(=O)c2ccncc2)cc1	71	0	0	0	0	0	64
CC12CCC(C(=O)NCCCN3CCOCC3)(C(Br)C1=O)C2(C)C (stereo not drawn)	95	0	0	0	0	0	0
COc1cccc(CNC(=O)CSc2nc(=O)n(Cc3ccncc3)c3c2CCC3)c1	0	0	0	0	0	0	-
Cc1ccc(O)c(-c2cc(C(F)(F)C(F)F)[nH]n2)c1	0	0	0	0	0	0	-
N#Cc1ccc(C(=O)NC(=S)NC2CCCCC2)cc1	65	-	0	0	0	0	41
Cc1ccoc1C(=O)Nc1ccc2ccccc2c1	54	0	0	0	0	0	50
COc1ccc(C(=O)OCC(=O)NCC2CCCO2)cc1S(=O)(=O)N1CCCc2ccccc21 (stereo not drawn)	0	0	0	0	0	0	-
CC(C)(C)NC(=O)NC(=O)CSc1ccc(S(=O)(=O)N2CCCCC2)cn1	0	-	0	0	0	0	-
COc1ccc2sc(N(CCCN(C)C)C(=O)c3ccc(S(=O)(=O)N4CCc5ccccc5C4)cc3)nc2c1	0	0	0	0	0	0	-
CC1(C)CC(=O)C(N=Nc2cccc([N+](=O)[O-])c2)=C(O)C1	88	0	0	0	0	0	93
CC(=O)Nc1nc2nc(-c3ccccc3)cc(-c3ccccc3)n2n1	0	0	0	0	0	0	-
C=CCn1c(-c2cc(-c3ccc(C)cc3)nc3ccccc23)n[nH]c1=S	60	0	0	0	0	0	53
O=C(Cn1ncc(Cl)c(Cl)c1=O)c1ccc2c(c1)OCCO2	58	-	0	0	0	0	0
Cc1ccc(-c2nc(Nc3ccc(O)cc3)c3ccccc3n2)cc1	74	0	0	0	0	0	44
COc1ccccc1-c1sc2ccccc2c1-c1ccc(O)cc1	55	-	114	0	0	0	0
Cc1n[nH]c(C)c1N=Nc1ccc(Br)cc1	62	0	0	0	0	0	0
CC(C)C1Cc2c(sc3ncnc(NN)c23)CO1 (stereo not drawn)	51.5	0	0	0	0	0	0
SMILES	tim23-1 inh	SKKanGAS inh	PfHsp90 yeast 2	TIM10 inh	V-ATPase pH	tim10-1 inh	tim23-1 confirm
CC1=NOC(=O)/C1=C\c1ccc(-c2cccc(Cl)c2)o1	56.6	0	0	0	0	0	68.8
CCOc1ccc(NC(=O)CC2CC(C)(C)OC2=O)cc1 (stereo not drawn)	0	0	0	0	0	0	-
CCCCC(=O)NC(c1ccc(Cl)cc1)c1ccc2cccnc2c1O (stereo not drawn)	56	70	114	0	0	0	49
CSC1=NCCN1C(=O)Cc1ccc(F)cc1	0	0	0	0	0	0	-
CCC(C)N1CC(O)=C(c2nc3ccccc3[nH]2)C1=N (stereo not drawn)	0	0	0	0	0	0	-
Cc1ccc(OCC(=O)Nc2ccc([N+](=O)[O-])cc2)cc1	0	0	0	0	0	0	-
COc1cc2sc3cc(NCc4ccc(C)o4)ccc3c(=O)c2cc1OC	58	-	-	0	0	0	72
